An excerpt weighted towards active compounds, which were near 9.2% of everything screened.
ELG1 genotoxic: induces genotoxicity in HEK293T cells with luciferase-tagged ELG1; HEK293T ELG1-luciferase reporter, luminescence, 16 h; Potency, µM (series often up to 46 µM), without a hit: top-dose activity change, positive = activation, most hits filed as activators; actives 1.3% (n = 330,000); also: % of control where 0% means no effect; nearly all actives have a fitted effect of over 60% in size
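Luminescence read-out: rising ELG1-luciferase signal, reflecting elevated ELG1 protein under genetic stress, flags genotoxic compounds. Cells were treated for 16 hr at 37 °C before ONE-Glo detection.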
ELG1 repair inh: inhibitors of ELG1-dependent DNA repair in HEK293T cells; Potency, µM (titrated, usually from 46.1 µM), for inactives: at the top dose activity change, negative = inhibition, hits mostly inhibitors; actives 2.3% (n = 330,000); HEK293T ELG1-luciferase reporter, luminescence, 16 h; DNA damage induced by 5-fluorouridine; AID 504467; also: % is scaled to controls: 0 for no effect and ±100 for the full control effect; nearly all actives have a fitted effect of over 55% in size
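DMSO vehicle served as the neutral condition. Each well held 2,000 cells given 5-fluorouridine plus compound; after 16 hr at 37 °C/5% CO2, ONE-Glo was added and luciferase measured 30 min later.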
Rab9 promoter act: Rab9 promoter activation; Huh7 Rab9 promoter-luciferase reporter, luminescence, 24 h; Potency, µM (doses to about 9.22 µM), for the others: at the highest dose activation, negative = inhibition, usual class: activators; actives 2.8% (n = 320,000); also: % of control where 0% means no effect; nearly all actives have a fitted effect of over 60% in size
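Cells were plated at 1500 per well in reduced-serum medium with 10% FBS and left 2 h. Compound in DMSO was then added for 24 h at 37 °C. Reporter signal was read by luminescence after 10 min with luciferase detection reagent.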
NPC1 prom act: NPC1 promoter activation. Huh7 NPC1 promoter luciferase reporter, 24 h. Potency, µM (doses to about 9.22 µM), for inactives: at the highest dose activation, usual class: activators. actives 2.4% (n = 320,000). AID 485313; also: % of control where 0% means no effect; nearly all actives have a fitted effect of over 60% in size
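Stably transfected Huh7 (NPC1 promoter→luciferase), 1500 cells/well in Opti-MEM + 10% FBS, 2 h settle, then compound 24 h at 37 °C. Luminescence after 10 min with Amplite reagent.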
FLuc modulator: inhibits or activates purified firefly luciferase, miR-21 counter-screen; P08659; purified FLuc, Km substrates, luminescence inhibition; Potency, µM (highest dose often 57.5 µM), inactives show at the top dose activity change, negative = inhibition, usual class: inhibitors; actives 6.9% (n = 360,000);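 also: plate controls were vehicle for no effect and reference inhibitor for full effect; nearly all actives have a fitted effect of over 55% in size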
Target sequence (P08659 whole entry, looked up): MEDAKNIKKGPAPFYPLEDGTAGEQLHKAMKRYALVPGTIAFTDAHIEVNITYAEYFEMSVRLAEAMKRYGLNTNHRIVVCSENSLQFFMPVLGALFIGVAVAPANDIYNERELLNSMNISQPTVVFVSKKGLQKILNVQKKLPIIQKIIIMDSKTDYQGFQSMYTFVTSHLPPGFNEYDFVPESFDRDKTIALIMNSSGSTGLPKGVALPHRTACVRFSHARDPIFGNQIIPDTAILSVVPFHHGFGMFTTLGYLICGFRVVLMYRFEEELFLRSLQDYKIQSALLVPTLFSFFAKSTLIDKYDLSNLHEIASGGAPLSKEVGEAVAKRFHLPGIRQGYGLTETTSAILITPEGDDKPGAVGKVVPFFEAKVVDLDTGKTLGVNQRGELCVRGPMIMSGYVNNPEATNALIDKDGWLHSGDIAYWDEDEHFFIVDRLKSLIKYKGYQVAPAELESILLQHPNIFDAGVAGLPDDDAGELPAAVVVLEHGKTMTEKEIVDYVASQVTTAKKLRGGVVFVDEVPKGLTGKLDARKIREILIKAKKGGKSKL
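Purified P. pyralis luciferase, 10 nM final, with Km-level 10 uM D-luciferin and 10 uM ATP in 50 mM Tris acetate pH 7.5, 10 mM Mg acetate, 0.01% Tween-20, 0.05% BSA; 6-point qHTS titration about 60 µM downward; luminescence read.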
SMN2 splice up: SMN2 splice variant enhancement; HEK293 SMN2-luciferase splicing reporter, luminescence, 30-36 h; actives 2.8% (n = 210,000); Potency, µM (series often up to 46.1 µM), inactives show top-dose activity change, positive = activation, usual class: activators; also: % of control where 0% means no effect; nearly all actives have a fitted effect of over 55% in size
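HEK293 cells carry an SMN2 […]–luciferase reporter in which exon 7 inclusion puts luciferase in frame. Cells were plated 10-12 h before compound addition, then incubated 30-36 h at 37C. ONE-Glo luminescence was read; sodium butyrate at 4.5 mM final served as control.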
* hit, by the source's call; ? = inconclusive; . = not tested or not shown; [ ] = another dose, or the depositor's remark. Calls follow the shape of the dose curve; as a rule, active = well fitted curve in the direction sought with a large enough effect; inconclusive = small, poorly fitted or top-dose-only effect, or another doubt; inactive = no such curve, though single readings can be large; an effect the other way counts as inactive or inconclusive. Potency is read from the fitted curve at half-maximal effect.

SMILES | ELG1 genotoxic | ELG1 repair inh | Rab9 promoter act | NPC1 prom act | FLuc modulator | SMN2 splice up
Nc1nc(SCc2ccc(Cl)cc2Cl)n[nH]1 | 21µM* | ? | 21% | 20% | ? | ?
CCOc1ccc2nc(N3CCC(C(=O)N4CCC5(CC4)OCCO5)CC3)sc2c1 | 1% | ? | ? | ? | 15µM* | .
C=CCOC(C)=O | . | . | . | . | . | -9%
Cn1nc(OC(=O)Nc2ccccc2)cc1C(F)(F)F | 13% | ? | 29% | ? | 17µM* | 17%
O=C1NC(=O)N(c2ccccc2F)C(=O)/C1=C/c1ccc(Sc2nc3ccccc3[nH]2)o1 | 1% | 2% | -5% | 1% | ? | 3%[1.84 µM]
O=C(NC1CC1)c1cn(Cc2ccccc2)nc1-c1ccccc1 | -1% | 8% | 0% | 1% | 4% | .
O=C(C1CCN(c2nc3ccc(Br)cc3s2)CC1)N1CCC2(CC1)OCCO2 | ? | ? | -12% | -2% | 13µM* | -77%
CC1(C)CN=C(Nc2nc3ccccc3s2)S1 | 5.8µM* | ? | 0.63µM* | 1.8µM* | 3.4µM* | 13µM*
CC(C)CNCCc1ccccn1 | . | . | . | . | . | -21%[9.22 µM]
c1ccc(NNc2ccccc2)cc1 | . | . | . | . | . | -2%
NC1=NC([S][Hg][c]2ccc(N)cc2)c2ncn([C@@H]3O[C@H](CO)[C@@H](O)[C@@H]3O)c2N1 (some centres not stated) | . | . | . | . | . | -104%[9.22 µM]
C[C@@H]1C[C@H]2OC(=O)C3(CO3)[C@H]2[C@H](O)[C@]2(C)C(=O)C3OC3[C@@H]12 (some centres not stated) | 1% | ? | -15% | -21% | 1% | .
CC(Oc1ccc(Br)cc1)C(=O)N(Cc1nc(-c2ccccc2)no1)C(C)C (configuration not stated) | . | . | . | . | -12% | -43%
CN(C)c1ccc(NC(=O)CN2C(=O)CN=C(c3ccccc3)c3cc(Cl)ccc32)cc1 | -6% | ? | -4% | 1% | 0% | -5%
CCBr | . | . | . | . | . | 12%
O=C1NC(=S)N(Cc2ccco2)C(=O)/C1=C\c1cccs1 | 0% | 8% | -8% | -4% | 17µM* | -18%
Cc1ccc(C2(c3ccc(C)c(O)c3C)CCN(C)CC2)c(C)c1O | . | . | . | . | . | -5%[9.22 µM]
Clc1nc(Cl)nc(Nc2ccccc2Cl)n1 | . | . | . | . | . | 6%
O=C(O)C(Cl)(Cl)Br | . | . | . | . | . | -4%
CCCc1cc(N2CCN(c3ccc(OC)cc3)CC2)n2cnnc2n1 | . | . | . | . | 2% | -73%
O=C(COC(=O)c1cccc(NC(=O)c2ccc(Br)cc2)c1)c1ccc(Br)cc1 | . | . | . | . | 4.3µM* | 14%
Cc1ccc(C(=O)Nc2nc3ccccc3n2CCN2CCCC2)cc1 | 4.6µM* | ? | ? | 15% | 11µM* | .
COc1ccc2nc(N3CCN(C(=O)CS(=O)(=O)c4ccc(C)cc4)CC3)sc2c1 | . | . | . | . | 4.8µM* | .
C=C(CO)CC1CC(O)[C@]2(C)OC3CC4OC5C[C@]6(C)O[C@]7(C)CCC8OC9C[C@]%10(C)OC%11C(C)=CC(=O)OC%11CC%10OC9C[C@@H](C)C8OC7CC6O[C@]5(C)C/C=C\C4OC3CC2O1 (some centres not stated) | -11% | -20% | -11% | -3% | 1% | .
CN(C)C(=O)Oc1cccc(-c2cn3cc(Cl)ccc3n2)c1 | 12% | ? | ? | ? | 3µM* | 11µM*
SMILES | ELG1 genotoxic | ELG1 repair inh | Rab9 promoter act | NPC1 prom act | FLuc modulator | SMN2 splice up
Cc1cccc(N2CCN(C(=O)CCNS(=O)(=O)c3ccc4c(c3)oc(=O)n4C)CC2)c1C | -2%[9.26 µM] | ? | -4% | -7% | 1% | .
Cc1nn(-c2ccccc2)c(Cl)c1/C=N\NC(=O)c1cnccn1 | 14% | ? | 22% | 16% | 6µM* | ?
COC(=O)c1ccc(CC(C(=O)c2ccccc2)N(C)C)cc1 (configuration not stated) | ? | ? | ? | ? | 15µM* | .
Cc1ccc(Cn2cccc(C(=O)Nc3ccc(C)c(Cl)c3)c2=O)cc1 | . | . | . | . | -1% | .
COc1cc(/C=C/C(=O)c2c(O)n(CCc3ccccc3)c(=O)[nH]c2=O)ccc1O | -3% | ? | -8% | -1% | 6.7µM* | -63%
Brc1cccc(-c2ccccc2)c1 | . | . | . | . | . | 7%
COc1cc2c(cc1OC)[C@H]1C(=O)c3ccc4c(c3O[C@H]1CO2)C[C@@H](C(C)(C)O)O4 | -6% | -20% | . | . | . | .
CCCn1c(C(=O)c2ccccc2)nc2ccccc21 | 0% | 6% | -3% | 0% | -14% | -24%
COc1ccc(N2C(=O)/C(=C/C=C/c3ccccc3[N+](=O)[O-])C(=O)NC2=S)cc1 | -1% | 13% | 1% | -1% | 24µM* | -7%
CC1CCCN(CC(=O)c2ccc(Cl)c(Cl)c2)C1 (configuration not stated) | -2% | 9% | -5% | -5% | -4% | -3%
O=C(O)[C@H](Cc1cnc[nH]1)N1C(=O)c2ccccc2C1=O | . | . | . | . | . | -3%[9.22 µM]
Cc1cc(C(=O)Nc2ccc3c(c2)OCCO3)nn1C(C)(C)C | ? | ? | 3.5µM* | 4.5µM* | 7.6µM* | .
C[C@@H]1C(=O)O[C@@H]2C[C@]34[C@H]5C[C@@H](C(C)(C)C)[C@@]36[C@@H](OC(=O)[C@@H]6O)O[C@@]4(C(=O)O5)[C@@]12O | . | . | . | . | . | -9%[20.6 µM]
CCCCCCCC(=O)Cl | . | . | . | . | . | -3%
c1ccc(OCCSc2nc3ccccc3[nH]2)cc1 | 13% | ? | 29% | ? | 17µM* | ?
CCOc1cc(C=O)ccc1O | 1% | 0% | . | . | . | -7%
CC(=O)Nc1ccc(Cc2nc3ccccc3[nH]2)cc1 | 3% | 10% | -1% | 1% | 2% | ?
COc1ccc(C/C(=N\OC(C)=O)c2ccc(OC)cc2)cc1 | 1% | ? | 15% | 14% | 0.6µM* | .
Cc1ccc(N=Cc2c(O)n(C)c(=O)n(C)c2=O)cc1 | 2% | 25% | 24% | 19% | 12µM* | .
C[C@@](Br)(C(=O)O)[C@H](Br)C(=O)O | . | . | . | . | . | -12%[9.22 µM]
